Compound activity as filed in PubChem BioAssay.
Compounds with a hit are over-represented: about 9% of the library has one in this group of screens.
PLK1 PBD block: qHTS for Inhibitors of PLK1-PDB (polo-like kinase 1 - polo-box domain): Primary Screen | Serine/threonine-protein kinase PLK1 (Homo sapiens), P53350 | Plk1 PBD binding of FITC phosphopeptide, fluorescence polarization | Potency, µM, most hits filed as inhibitors | 360,000 compounds, 2.8% hits; note: series mostly up to about 57 µM; nearly all actives have a fitted effect of over 65% in size
JMJD2A Tudor: qHTS Assay for Inhibitors of JMJD2A-Tudor Domain. Lysine-specific demethylase 4A (Homo sapiens), O75164. AlphaScreen JMJD2A-Tudor / H3K4me3 peptide binding. Potency, µM (doses to about 114 µM), hits mostly inhibitors. 390,000 compounds, 4.4% hits. AID 504339, 2011; note: nearly all actives have a fitted effect of over 50% in size
BAZ2B block: qHTS Assay for Inhibitors of BAZ2B. Bromodomain adjacent to zinc finger domain protein 2B (Homo sapiens), Q9UIF8. AlphaScreen BAZ2B-H3K14Ac peptide displacement. Potency, µM (highest dose often 114 µM), most hits filed as inhibitors. 360,000 compounds, 4.4% hits; note: nearly all actives have a fitted effect of over 60% in size
Target sequence (Q9UIF8 whole entry, looked up, the tested form may be a part): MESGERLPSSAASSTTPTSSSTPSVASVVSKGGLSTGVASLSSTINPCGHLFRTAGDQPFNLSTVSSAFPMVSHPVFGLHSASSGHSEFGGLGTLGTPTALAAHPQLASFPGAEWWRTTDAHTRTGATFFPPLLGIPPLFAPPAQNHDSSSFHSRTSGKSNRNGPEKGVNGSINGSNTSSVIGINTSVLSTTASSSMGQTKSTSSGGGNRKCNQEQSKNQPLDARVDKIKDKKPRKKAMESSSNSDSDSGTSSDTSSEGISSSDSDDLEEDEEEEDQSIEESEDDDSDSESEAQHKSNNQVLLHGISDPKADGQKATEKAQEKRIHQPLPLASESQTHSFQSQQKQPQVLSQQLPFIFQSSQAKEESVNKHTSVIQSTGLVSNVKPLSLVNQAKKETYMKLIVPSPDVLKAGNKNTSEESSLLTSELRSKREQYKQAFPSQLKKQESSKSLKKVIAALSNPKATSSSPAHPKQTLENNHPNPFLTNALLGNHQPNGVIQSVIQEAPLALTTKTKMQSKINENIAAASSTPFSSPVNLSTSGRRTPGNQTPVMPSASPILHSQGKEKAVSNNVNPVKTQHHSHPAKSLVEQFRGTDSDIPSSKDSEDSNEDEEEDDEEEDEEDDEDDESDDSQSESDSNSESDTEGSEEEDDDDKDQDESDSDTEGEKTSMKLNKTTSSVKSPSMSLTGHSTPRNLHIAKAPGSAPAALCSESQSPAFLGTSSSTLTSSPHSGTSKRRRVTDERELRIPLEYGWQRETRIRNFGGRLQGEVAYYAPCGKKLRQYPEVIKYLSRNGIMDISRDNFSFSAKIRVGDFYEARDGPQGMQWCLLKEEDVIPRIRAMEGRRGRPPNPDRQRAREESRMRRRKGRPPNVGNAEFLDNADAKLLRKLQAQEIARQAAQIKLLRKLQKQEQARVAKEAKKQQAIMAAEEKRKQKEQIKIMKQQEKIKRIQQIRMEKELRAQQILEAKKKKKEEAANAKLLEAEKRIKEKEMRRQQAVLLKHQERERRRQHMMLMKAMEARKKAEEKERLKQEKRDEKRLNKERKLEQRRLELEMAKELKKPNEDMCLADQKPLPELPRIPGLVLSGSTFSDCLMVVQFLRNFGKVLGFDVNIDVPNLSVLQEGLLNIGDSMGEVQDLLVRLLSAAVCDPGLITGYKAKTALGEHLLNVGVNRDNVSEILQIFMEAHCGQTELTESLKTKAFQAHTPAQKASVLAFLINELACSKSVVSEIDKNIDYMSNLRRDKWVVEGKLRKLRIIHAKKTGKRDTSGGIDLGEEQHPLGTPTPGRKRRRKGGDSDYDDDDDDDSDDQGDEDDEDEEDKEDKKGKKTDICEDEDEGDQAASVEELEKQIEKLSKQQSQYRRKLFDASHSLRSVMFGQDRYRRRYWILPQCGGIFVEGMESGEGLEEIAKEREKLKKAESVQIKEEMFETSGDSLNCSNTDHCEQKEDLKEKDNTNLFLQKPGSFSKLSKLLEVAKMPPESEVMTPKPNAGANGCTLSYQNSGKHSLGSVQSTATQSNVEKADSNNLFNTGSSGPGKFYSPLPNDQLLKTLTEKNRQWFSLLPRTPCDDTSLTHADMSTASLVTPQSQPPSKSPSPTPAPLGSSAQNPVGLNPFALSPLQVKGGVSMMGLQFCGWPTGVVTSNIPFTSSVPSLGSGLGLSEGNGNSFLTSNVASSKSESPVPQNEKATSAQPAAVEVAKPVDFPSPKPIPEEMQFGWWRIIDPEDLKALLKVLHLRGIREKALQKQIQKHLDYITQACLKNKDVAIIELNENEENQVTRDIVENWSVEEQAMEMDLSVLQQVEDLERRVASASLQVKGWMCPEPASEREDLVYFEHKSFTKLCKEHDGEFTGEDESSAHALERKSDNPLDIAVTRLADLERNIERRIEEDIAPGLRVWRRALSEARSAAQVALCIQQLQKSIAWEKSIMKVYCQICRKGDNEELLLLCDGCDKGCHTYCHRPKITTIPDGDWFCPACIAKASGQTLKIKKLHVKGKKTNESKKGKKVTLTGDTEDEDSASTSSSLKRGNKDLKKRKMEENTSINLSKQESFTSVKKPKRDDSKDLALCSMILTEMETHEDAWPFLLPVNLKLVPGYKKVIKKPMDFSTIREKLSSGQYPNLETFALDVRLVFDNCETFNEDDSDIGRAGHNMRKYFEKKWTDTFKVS
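Multi-concentration screen (max 110 uM) measuring displacement of acetylated histone H3 peptide from BAZ2B by AlphaScreen, using 50 nM protein, 50 nM peptide and 10 ug/mL streptavidin donor plus Ni-chelate acceptor beads.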
HP1b chromo inh: HTS for Inhibitors of HP1-beta Chromodomain Interactions with Methylated Histone Tails; AlphaScreen HP1-beta / biotin-H3K9me3 peptide binding; Potency, µM (highest dose often 114 µM), hits mostly inhibitors; 390,000 compounds, 0.56% hits; AID 540317, 2011; note: nearly all actives have a fitted effect of over 70% in size
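AlphaScreen: HP1-beta (50 nM) preformed 30 min with biotin-H3(1-18)K9me3 peptide (50 nM) in PBS pH 7.4, 0.01% Tween-20. Compound added for 30 min at RT, then streptavidin donor/nickel chelate acceptor beads (10 ug/mL) for 30 min.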
ALOX12 inh: Primary qHTS assay for inhibitors of human arachidonate 12S-lipoxygenase (ALOX12): Round 2. Potency, µM (doses to about 108 µM), most hits filed as inhibitors. purified 12hLO, xylenol orange hydroperoxide absorbance. AID 1671190, 2021. Polyunsaturated fatty acid lipoxygenase ALOX12 (Homo sapiens), P18054. 580,000 compounds, 1.1% hits
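Hydroperoxide product was detected by ferrous iron/xylenol orange as the 573 to 405 nm absorbance ratio. Arachidonic acid at 40 uM (final) was turned over for 30 min at room temperature by 150 nM human 12hLO, pH 7.0 Hepes buffer, after 15 min compound preincubation.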
G9a inh: qHTS Assay for Inhibitors of Histone Lysine Methyltransferase G9a; Histone-lysine N-methyltransferase EHMT2 (Homo sapiens), Q96KQ7; G9a H3K9 monomethylation, AlphaScreen, 2 h; Potency, µM (highest dose often 102 µM), usual class: inhibitors; 350,000 compounds, 8.8% hits; AID 504332, 2011; note: nearly all actives have a fitted effect of over 75% in size
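Readings reflect AlphaScreen signal from monomethyl-H3K9 antibody detection. HMT at 20 nM; substrate b-H3K9 500 nM; cofactor SAM 20 uM; 2 h RT reaction; compounds tested as titrations in qHTS with 15 min preincubation.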
Hits are given with their value; – = inactive; ? = inconclusive; · = no result given; [ ] = remark or other dose. Calls come from the whole dose curve; as a rule, active = well fitted curve in the direction sought with a large enough effect; inconclusive = small, poorly fitted or top-dose-only effect, or another doubt; inactive = no such curve, though single readings can be large; an effect the other way counts as inactive or inconclusive.

SMILES | PLK1 PBD block | JMJD2A Tudor | BAZ2B block | HP1b chromo inh | ALOX12 inh | G9a inh
COc1ccc(-c2cc3ccccc3n2CC(O)CNCCO)cc1 (stereo unspecified) | – | 5µM | 50µM | ? | ? | 35µM
COc1cccc(NC(=S)N(CCc2c(C)[nH]c3ccc(C)cc23)Cc2cccs2)c1 | – | ? | – | – | ? | –
CC(C)Cn1cc(NC(=O)Nc2cccc(C(F)(F)F)c2)c2ccccc2c1=O | · | – | – | – | 7.1µM | ?
COc1ccc(CCNC(=O)COc2cc(=O)n(C)c3ccccc23)cc1OC | – | – | – | – | – | –
O=C(O)CCc1nn2c3ccccc3n(Cc3ccccc3F)c2nc1=O | 27µM | ? | – | ? | – | –
O=C(NC1CCCCCC1)c1cccs1 | – | – | – | – | – | –[0.0925 µM]
COc1cccc(N2C(=O)C(CC(=O)Nc3ccccc3)N(C3CCCCC3)C2=O)c1 (stereo unspecified) | – | – | – | – | – | –
COc1ccc(CNC(=O)c2sc(=S)n(-c3ccccc3)c2N)cc1 | 13µM | – | – | ? | ? | ·
Cc1ccc(NC(=O)C2(C#N)CCCC2)c(C)c1 | · | · | · | · | – | ·
CC(C)OCCCNC(=O)Cc1ccc(F)cc1 | – | – | – | – | – | –
CCCOc1ccc(N2C(=O)CC(N3CCN(c4ccccc4OC)CC3)C2=O)cc1 (stereo unspecified) | – | – | – | – | – | 45µM
O=c1c2ccccc2sn1-c1ccc(Cl)cc1Cl | 2.7µM | · | · | · | – | ·
CC(C)Sc1nnc(Nc2ccccc2)s1 | – | – | – | – | – | 50µM
COc1ccc(OC)c(NC(=O)C(Sc2ccccc2)c2ccccc2)c1 (stereo unspecified) | – | – | – | – | – | –[2.33 µM]
Cc1cc(C(=O)NC2=NCCS2)cs1 | – | – | – | – | – | –
Nc1n[nH]c(N)c1N=Nc1cccc(C(F)(F)F)c1 | – | ? | 40µM | – | – | 71µM
Cc1ccc(NC(=O)CC2S/C(=N/N=C3/NC(=O)CS3)NC2=O)cc1 (stereo unspecified) | – | ? | 56.2µM | – | ? | ?
C[C@H]1[C@@H](O)[C@@H](C)\C=C/C=C\C=C/C=C\C=C/C=C\C=C/[C@@H](O[C@H]2O[C@@H](C)[C@@H](O)[C@@H](N)[C@@H]2O)C[C@@H]2O[C@](O)(C[C@@H](O)C[C@@H](O)[C@@H](O)CC[C@@H](O)C[C@@H](O)CC(=O)O[C@H]1C)C[C@@H](O)[C@H]2C(=O)O (stereo in doubt) | · | · | · | · | · | –[21.5 µM]
O=C(CCS(=O)(=O)c1ccc2c(c1)NC(=O)CO2)NCCc1ccccc1 | 18.9µM | ? | – | – | – | –
COc1cc(C(=O)N2CCN(Cc3ccccc3C(F)(F)F)CC2)cc(OC)c1OC | – | 20µM | 32µM | ? | ? | ?
CS(=O)(=O)N1CCCC(C(=O)Nc2ccc(F)cc2)C1 (stereo unspecified) | – | – | –[0.457 µM] | – | – | ·
O=C(NC(=S)NCCCN1CCOCC1)c1ccco1 | ? | – | – | – | – | 39.8µM
COc1ccc([N+](=O)[O-])cc1NC(=O)CS(=O)(=O)c1ccc(C)cc1 | – | – | – | – | – | –[12.7 µM]
Cc1ccc(NC(=S)Nc2ccccc2)nc1 | · | · | · | · | 22µM | ·
O=C(CN1c2cccc3cccc(c23)S1(=O)=O)N1CCN(c2ccc(F)cc2)CC1 | – | – | – | – | – | –[12.7 µM]
SMILES | PLK1 PBD block | JMJD2A Tudor | BAZ2B block | HP1b chromo inh | ALOX12 inh | G9a inh
C=CCn1c(SCC(=O)Nc2ccccc2)nnc1-c1cccc(S(=O)(=O)N2CCOCC2)c1 | – | – | – | – | – | –
O=C(CSC1=NS(=O)(=O)c2ccccc21)Nc1ccccc1 | 10.6µM | – | ? | – | – | 7.94µM
Cc1c(O)ccc(C(=O)CN2CCN(c3ccccc3)CC2)c1O | – | – | ? | – | ? | 45µM
Cc1c(Cl)c([N+](=O)[O-])nn1CC(=O)NCC(C)C | – | – | – | – | – | ·
COc1ccc2c(c1)c(CC(=O)Nc1ccccc1OC)c(C)n2C(=O)c1ccc(Cl)cc1 | – | – | – | – | – | –
CN(CC(=O)NCc1ccc(Cl)cc1)S(=O)(=O)c1ccc2[nH]c3c(c2c1)CCCC3 | · | ? | – | – | – | 10µM
O=C(NCc1ccco1)Nc1ccc(OC(F)(F)F)cc1 | – | – | – | – | ? | –
CCOC(=O)N1CCN(C(=O)CSc2nnc(-c3cccc(OC)c3)o2)CC1 | 3.4µM | ? | – | – | – | 50µM
CCOC(=O)c1c(C)[nH]c(CCC(=O)NCc2cccc(C)c2)c1C | · | – | – | – | – | –
CC(=O)Nc1ccc(NC(=O)CSC2=NS(=O)(=O)c3cc(Cl)ccc3N2)cc1 | – | – | – | – | – | 10µM
COc1ccccc1CNC(=O)CNCCc1ccc(OC)c(OC)c1 | – | 22µM | 50µM | ? | – | ·
COc1ccc(/C=C/C(=O)c2cccc(O)c2)cc1 | · | · | · | · | – | ·
COc1ccc(C)cc1NC(=O)CCn1nc(C)cc1C | · | ? | 50µM | – | – | –
CCCCCCCCCCCCS[C@H]1CS(=O)(=O)C[C@@H]1O | – | – | – | – | ? | –
Cc1cc(NC(=O)COc2ccccc2C)ccc1NC(=O)c1cccs1 | – | – | – | – | – | 79µM
Cn1ccnc1CN1CCN(c2nccc(-c3cccnc3)n2)CC1 | · | · | · | · | – | ·
Cc1cccc(C)c1NC(=O)CCS(=O)(=O)c1ccc2c(c1)n(C)c(=O)c(=O)n2C | · | – | ? | – | – | –
CCC(CC)NC(=O)CSc1ccc(S(=O)(=O)N2CCOCC2)cn1 | – | – | – | – | – | ?
COc1cc(Nc2nc(SCC(=O)c3ccc(Cl)c(Cl)c3)nc3ccccc23)cc(OC)c1 | · | – | – | – | – | –
COC(=O)Nc1ccc(SCC(=O)c2ccccc2)cc1 | ? | – | – | – | – | –
Cc1c(Nc2c3c(c(C#N)c4nc5ccccc5n24)CCC3)c(=O)n(-c2ccccc2)n1C | · | · | – | · | · | 50µM
CCN(CC)S(=O)(=O)c1ccc(NCCc2ccccn2)nc1 | – | – | – | – | – | –
CCn1c(CCCCc2n[nH]c(=S)n2CC)n[nH]c1=S | – | 4.5µM | – | ? | – | 20µM
CSc1ccccc1C(=O)NC1CCCN(Cc2ccccc2F)C1 (stereo unspecified) | – | – | – | – | ? | 10µM
COC(=O)c1ccc(NC(=O)CCN2CCOCC2)cc1 | – | – | – | – | – | –
Cc1ccccc1NC(=O)c1cccc(N2C(=O)C3CCCCC3C2=O)c1 (stereo unspecified) | – | – | – | – | ? | –
